Compound activity as filed in PubChem BioAssay.
L3MBTL1 inh: blocks human L3MBTL1 | AlphaScreen L3MBTL1–H3K9me1 peptide binding | Potency, µM (top dose mostly 57.1 µM), for inactives: at the highest dose activity, negative = inhibition, hits mostly inhibitors | actives 0.66% (n = 230,000) | AID 485360; note: nearly all actives have a fitted effect of over 60% in size
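L3MBTL1 (50 nM) pre-complexed 30 min with biotinylated H3(1-15)K9me1 peptide (75 nM), then compounds added for 30 min at room temperature; AlphaScreen streptavidin donor/nickel chelate acceptor beads (10 ug/mL final) read after 30 min dark incubation.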
KAT2A inh: blocks human GCN5L2 histone acetyltransferase; GCN5L2 HAT assay, ThioGlo1 CoA-SH fluorescence; Potency, µM (titrated, usually from 58.9 µM), without a hit: at the top dose activity change, negative = inhibition, most hits filed as inhibitors; actives 0.21% (n = 390,000); AID 504327
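qHTS, 1536-well. 20nM enzyme, pH 7.5 HEPES/EDTA/Tween-20 buffer; 15 min compound preinc., RT. Start: 75uM H3(1-25), 70uM AcCoA, 50uM ThioGlo1. Read Ex340/Em540 at t=0 (autofluorescence flag) and t=20 min.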
KDM4E inh: inhibitors of human JMJD2E histone demethylase; B2RXH2; JMJD2E catalytic domain, FDH-coupled NADH fluorescence (FDH is formaldehyde dehydrogenase); Potency, µM (highest dose often 57.1 µM), for inactives: top-dose activity change, negative = inhibition, usual class: inhibitors; actives 1.6% (n = 230,000); AID 2147; active = well fitted inhibition curve with a large enough effect, not every such curve was filed as active; inconclusive = small, poorly fitted or top-dose-only effect, or another doubt; inactive = no such curve, though single readings can be large or run the other way;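 note: 0% = wells with enzyme and -100% = buffer wells without enzyme; nearly all actives have a fitted effect of over 50% in size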
Target sequence (B2RXH2 1-337 limits assumed): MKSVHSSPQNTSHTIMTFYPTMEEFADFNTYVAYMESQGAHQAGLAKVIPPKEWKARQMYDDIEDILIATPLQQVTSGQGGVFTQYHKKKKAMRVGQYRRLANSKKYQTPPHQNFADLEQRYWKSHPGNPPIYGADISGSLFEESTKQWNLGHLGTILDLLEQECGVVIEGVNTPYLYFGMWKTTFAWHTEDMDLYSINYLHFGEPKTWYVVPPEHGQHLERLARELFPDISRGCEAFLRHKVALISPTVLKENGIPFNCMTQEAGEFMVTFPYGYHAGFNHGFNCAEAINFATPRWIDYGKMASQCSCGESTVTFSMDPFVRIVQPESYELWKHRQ
BLM helicase inh: inhibitors of human Bloom syndrome helicase BLM; recombinant BLM DNA unwinding, fluorescence dequenching; actives 0.2% (n = 350,000); Potency, µM (doses to about 56.1 µM), for the others: at the top dose activity change, negative = inhibition, most hits filed as inhibitors; P54132;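 note: plate controls were vehicle for no effect and no enzyme for full effect; nearly all actives have a fitted effect of over 35% in size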
APE1 inh: inhibitors of human APE1 endonuclease; recombinant APE1, TAMRA/BHQ-2 abasic DNA cleavage fluorescence; actives 0.35% (n = 350,000); Potency, µM (titrated, usually from 65.8 µM), inactives show top-dose activity change, negative = inhibition, hits mostly inhibitors; AID 2517; P27695;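 note: plate controls were vehicle for no effect and reference inhibitor for full effect; nearly all actives have a fitted effect of over 55% in size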
Target sequence (P27695 whole entry, looked up): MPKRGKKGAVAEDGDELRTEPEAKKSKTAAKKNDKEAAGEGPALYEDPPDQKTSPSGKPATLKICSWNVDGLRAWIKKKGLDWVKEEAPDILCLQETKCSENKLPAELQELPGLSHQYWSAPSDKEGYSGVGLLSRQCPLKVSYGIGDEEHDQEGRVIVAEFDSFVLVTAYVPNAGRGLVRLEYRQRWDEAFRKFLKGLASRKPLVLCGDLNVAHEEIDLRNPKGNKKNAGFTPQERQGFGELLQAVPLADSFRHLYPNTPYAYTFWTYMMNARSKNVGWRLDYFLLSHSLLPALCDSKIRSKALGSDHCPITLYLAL
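Substrate: short duplex with […] THF abasic site, 5'-TAMRA and 3'-BHQ-2, 50 nM final. APE1 at 0.75 nM, preincubated 15 min RT with compound. Fluorescence increase from first to third read measured activity.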
RECQ1 helicase: blocks DNA unwinding by human RECQ1; P46063; RECQ1 DNA unwinding, red fluorescence kinetic read; Potency, µM (doses to about 57.3 µM), for the others: top-dose activity, negative = inhibition, hits mostly inhibitors; actives 0.54% (n = 240,000);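 note: plate controls were vehicle for no effect and no enzyme for full effect; nearly all actives have a fitted effect of over 30% in size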
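RECQ1T1 50 nM; forked duplex (20 bp + 30-nt ss tails) 200 nM, ATP 2 mM final; pH 8.0, 2 mM MgCl2, 2.5 ug/ml poly(dI-dC); 15 min compound preincubation; discontinuous kinetic read over 2 h at RT.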
* hit, by the source's call; [ ] = dose if it differs, or a comment. The full list was thinned out, with hits kept by preference. Unless noted, calls come from the whole dose curve; as a rule, active = well fitted curve in the direction sought with a large enough effect; inconclusive = small, poorly fitted or top-dose-only effect, or another doubt; inactive = no such curve, though single readings can be large; an effect the other way counts as inactive or inconclusive. Unless noted, % is set by controls: 0 for no effect and ±100 for the full control effect; potency is the fitted concentration of half-maximal effect.

Results for CCOc1ccccc1/C=C\c1nc(O)c([N+](=O)[O-])c(=O)[nH]1 ?
KAT2A inh: -7%; BLM helicase inh: -5%; APE1 inh: 5%

How did CCN(c1ccccc1)S(=O)(=O)c1ccc(Cl)c(NC(=O)COC(=O)c2cc(O)c3ccccc3c2O)c1 do in these assays?
KAT2A inh: -15%; KDM4E inh: 8.9µM*; BLM helicase inh: -17%; APE1 inh: -19%; RECQ1 helicase: inactive

How did O=C(O)c1cc(O)c2c(c1)[C@H]([C@H]1c3cc(C(=O)O)cc(O)c3C(=O)c3c(O[C@@H]4O[C@H](CO)[C@@H](O)[C@H](O)[C@H]4O)cccc31)c1cccc(O[C@@H]3O[C@H](CO)[C@@H](O)[C@H](O)[C@H]3O)c1C2=O do in these assays?
APE1 inh: 0.4µM*

What do the screens show for `N.N.O=C(O)C1(C(=O)O)CCC1.[Pt]`?
KDM4E inh: 11µM*; BLM helicase inh: 0%; APE1 inh: 6.3µM*; RECQ1 helicase: -29%

Results for O=C(NC1CCCCC1)C(c1ccc(O)c(O)c1)N(C(=O)Cn1nnc2ccccc21)c1cccc(O)c1 (centres undefined) ?
L3MBTL1 inh: inconclusive; KAT2A inh: -21%; KDM4E inh: 16µM*; BLM helicase inh: -12%; APE1 inh: -11%; RECQ1 helicase: -8%

Results for CC(CCc1ccccc1)NC(=O)Cn1c(=O)nc(-c2ccccc2)c2cc(Cl)ccc21 (centres undefined) ?
KAT2A inh: 0%; BLM helicase inh: -8%

What do the screens show for `CCOC(=O)C1=CNS(=O)(=O)NC1c1ccc(C[C@H](NC(=O)CNC(=O)CCc2ccccc2)C(N)=O)cc1` (some centres undefined)?
L3MBTL1 inh: inconclusive; KAT2A inh: -3%; APE1 inh: 1%

What do the screens show for `CCN(CC)c1ccc2nc3c4ccccc4c(=O)cc-3oc2c1`?
KAT2A inh: 1%; BLM helicase inh: -22%; APE1 inh: -20%

What do the screens show for `COc1ccc2c(Sc3ccccc3)c(C(=O)NCCCN3CCCCC3)[nH]c2c1`?
KAT2A inh: 0%; BLM helicase inh: -8%

What do the screens show for `COc1ccc(C2CC(=O)c3c(O)cc(O)cc3O2)cc1O` (centres undefined)?
KAT2A inh: -11%; KDM4E inh: 10%; BLM helicase inh: 0%; APE1 inh: -2%; RECQ1 helicase: -10%

Results for CC(=O)c1cccc(NC(=O)/C(=C/c2ccncc2)NC(=O)c2ccccc2)c1 ?
KAT2A inh: -4%; BLM helicase inh: -3%; APE1 inh: 4%

What do the screens show for `CN(CC(=O)Nc1cccc(F)c1)C(=O)c1cccc(-n2cccc2)c1`?
L3MBTL1 inh: 7.1µM*; KAT2A inh: inconclusive; APE1 inh: 3.4µM*

Results for O=C(O)CCCNc1cc(N2CCN(C(=O)c3ccco3)CC2)c2noc3c2c1C(=O)c1ccccc1-3 ?
KAT2A inh: -8%; BLM helicase inh: -29%; APE1 inh: inconclusive

What do the screens show for `CC(C)(C)CNc1nc(C#N)nc(Nc2ccccc2)n1`?
BLM helicase inh: -9%; APE1 inh: -5%; RECQ1 helicase: inactive

Results for CC(=O)c1ccc(/C=C/c2nc3ccccc3n2C)o1 ?
L3MBTL1 inh: 25%; KAT2A inh: 11µM*; KDM4E inh: inconclusive; BLM helicase inh: -8%; APE1 inh: inconclusive; RECQ1 helicase: -18%

Results for CCn1c(C)nc2cc(C(=O)N/N=C(\C)c3ccc(OC)cc3O)ccc21 ?
L3MBTL1 inh: -1%; KAT2A inh: -7%; KDM4E inh: 13µM*; BLM helicase inh: -7%; APE1 inh: -5%; RECQ1 helicase: inactive

Results for COc1ccc(S(=O)(=O)NCCc2cn3ccsc3n2)cc1 ?
KAT2A inh: 4%; BLM helicase inh: -3%

What do the screens show for `Cc1cc(C2CCCCC2)n(O)c(=O)c1`?
L3MBTL1 inh: -28%; KAT2A inh: inconclusive; KDM4E inh: 10µM*; BLM helicase inh: 0%; APE1 inh: 14%; RECQ1 helicase: -16%

How did COC1=C(Nc2ccc(OC)cc2)C(=O)c2ccccc2C1=O do in these assays?
L3MBTL1 inh: 28µM*; KAT2A inh: 0%; KDM4E inh: 4µM*; BLM helicase inh: -11%; APE1 inh: 4%; RECQ1 helicase: inactive

How did O=C1[C@@H]2[C@H]3[C@H](O)[C@H](O)C/C(=N/OCc4ccccc4)[C@H]3CC[C@H]2C(=O)N1c1ccc(F)cc1F do in these assays?
BLM helicase inh: 0%[12.4 µM]; APE1 inh: 12%[12.4 µM]; RECQ1 helicase: 15%[11.5 µM]

What do the screens show for `C/C(=N\Nc1ccc2nncn2n1)c1ccccn1`?
L3MBTL1 inh: 25µM*; KAT2A inh: 1%; KDM4E inh: 10µM*; BLM helicase inh: 2%; APE1 inh: 2%; RECQ1 helicase: -3%

Results for CC1CCCN(C(=O)C2CCN(S(=O)(=O)c3cccs3)CC2)C1 (centres undefined) ?
L3MBTL1 inh: -3%; KAT2A inh: -11%; APE1 inh: 1%

What do the screens show for `COc1cccc(O)c1O`?
KAT2A inh: -20%; KDM4E inh: 7.9µM*; BLM helicase inh: 0%; APE1 inh: 2.5µM*; RECQ1 helicase: -30%

How did Cn1c(/N=C/c2c(O)ccc3ccccc23)nc2ccccc21 do in these assays?
L3MBTL1 inh: 35µM*; KAT2A inh: -7%; KDM4E inh: -1%; BLM helicase inh: 1%; APE1 inh: -1%; RECQ1 helicase: -11%

How did c1ccc(-c2cn(C[C@H]3CC[C@H](Cn4cc(-c5ccccn5)nn4)O3)nn2)nc1 do in these assays?
L3MBTL1 inh: 0.28µM*; KAT2A inh: 1%; BLM helicase inh: 0%; APE1 inh: 0%

What do the screens show for `Cc1ccc(-c2cn(C[C@H]3CC[C@@H]([C@@H]4CC[C@H](Cn5cc(-c6ccc(C)cc6)nn5)O4)O3)nn2)cc1`?
L3MBTL1 inh: 48%; KAT2A inh: -2%; BLM helicase inh: -4%; APE1 inh: -2%

How did O=C1NC(=S)N/C1=C/c1cccn1-c1ccc([N+](=O)[O-])cc1 do in these assays?
L3MBTL1 inh: inconclusive; KAT2A inh: -19%; KDM4E inh: 9%; BLM helicase inh: -18%; APE1 inh: inconclusive; RECQ1 helicase: 28µM*

What do the screens show for `O=C1c2ccccc2C(=O)c2c1cccc2N1CCCC1`?
L3MBTL1 inh: 8.9µM*; KAT2A inh: -13%; KDM4E inh: 3%; BLM helicase inh: -27%; APE1 inh: 3%; RECQ1 helicase: 5%

What do the screens show for `c1nc(NC2CCCCCC2)c2[nH]cnc2n1`?
L3MBTL1 inh: -13%; KAT2A inh: 4%; KDM4E inh: -12%; BLM helicase inh: 4%; APE1 inh: 141µM*; RECQ1 helicase: -2%
